Consider 40 compounds from PubChem BioAssay (NCI).

Where “and” joins values, the source holds several entries; their conditions need not be identical. Equal entries are not always repeated. This is part of a sample that, as a whole, favours compounds with a hit. Of some 83,000 tested, about 20% had one in any assay.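 Single-concentration screen, 48 h exposure, 96-well plates. Endpoint: percent growth. Below 10 = active.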 A number with no mark means an inactive call. Calls of active or inactive are those of the source.

This experiment has as its system MDA-MB-468 breast. As to the kind of experiment: NCI-60 one-dose screen, 48 h (100 = growth as untreated, 0 = no growth, -100 = all killed). To be noted: 10 µM unless noted.
Consider `COc1cc(-c2csc(NC(=O)Nc3ccc(Cl)cc3Cl)n2)cc(OC)c1OC`, for which the growth is 17.7%. `O=C(CSc1nc2ccccc2c(=O)n1-c1ccc(Cl)cc1)N/N=C/c1ccc(N2CCCCC2)cc1`: the growth is 79.5%. Take `COc1cccc2c1c1nc3cc(C)c(C)cc3nc1n2CCN(C)C`: the growth was -8.02% (active). With `COC(=O)c1cc(-c2ccc(Cl)c(Cl)c2)[nH]c(=O)c1C#N` the figure was 99.6%; with `Nc1c(C(=O)Nc2ccnc3ccccc23)sc2nc3c(cc12)CN(Cc1ccccc1)CC3`, 44%; with `CC/C=C\CCC/C=C1/C(=O)C=C[C@@H]1C/C=C\CCCC(=O)O`, 76.1%.

Regarding `CC(=O)O[C@@H]1C[C@]2(C)[C@H]3[C@H](O)C[C@@H]4C5=CC(C)(C)CC[C@]5(C)CC[C@@]4(C)[C@]3(C)CC[C@H]2C(C)(C)[C@H]1O`, the growth is 116%. In the case of `CCN1C(=O)N[C@H]2[C@@H]3NC(=O)c4ccc(Cl)n4[C@@H]3C[C@]21O`, the growth is -6.44% (active). As for `N#Cc1c(-c2ccc(F)cc2)nc(N/N=C/c2cccc(O)c2)nc1N1CCOCC1`, the figure is 81.1%. With `CC1=NC(=S)NC(c2ccccc2)/C1=C1/CC(c2ccccc2O)NN1` (stereo not given), the growth is 107%. As to `O=[N+]([O-])c1ccc(N=Nc2ccc(O)c3ccccc23)cc1`, the growth is 26.7%. Turning to `CN(CCc1ccccc1)C(=S)N(C(=O)c1ccc([N+](=O)[O-])cc1)c1ccc(Cl)cc1`, the growth is 37.4%.

Take `COc1ccc(C(c2ccc(OCCN(C)C)cc2)c2cc3ccccc3c3ccccc23)cc1` (stereo not given): the growth is 2.65% (active). As for `O=C(CI)NC1Oc2ccccc2-c2oc(=O)c(-c3ccccc3)cc21` (stereo not given), the growth is -42.3% (active). Turning to `CC(C)(C)C(=O)OCOP(=O)(OCOC(=O)C(C)(C)C)C1CCCN(OC(=O)c2ccccc2)C1=O` (stereo not given), the growth is 29.6%. As for `O=C(NCc1ccco1)C1CN(c2ccc(Cl)cc2)N(c2ccc(Cl)cc2)C1=O` (stereo not given), the figure is 42.4%; as for `O=C(O)c1cccc(N/C=C/C(=O)c2cc3cc(Br)ccc3oc2=O)c1`, 96.1%; as for `Oc1ccccc1/C=N/N=C/c1c(O)ccc2ccccc12`, 83.4%. With `C#Cc1ccc(-n2c(/C=C/c3ccc4ccccc4n3)nc3ncccc3c2=O)cc1`, the growth is -68.1% (active). Regarding `CCCCCCCC(=O)SCC/C=C/[C@@H]1CC(=O)NCc2cccc(n2)C2=N[C@@](C)(CS2)C(=O)N[C@@H](C(C)C)C(=O)N1`, the growth is -10.5% (active). Regarding `O=C(c1ccc(F)cc1)C1CCN(CCn2c(=O)[nH]c3ccccc3c2=O)CC1`, the growth is 104%. With `CCNC(=O)N1CCc2c(Br)c3c(c(OC)c2C1Cc1ccc(OC)cc1)OCO3` (stereo not given) the figure was 19.2%; with `Cc1cc(C(=O)O)c(C)n1-c1cccc(C(=O)O)c1`, 70.1%; with `C=CCC(CCCC)(C(=O)OCC)C(=O)OCC`, 107%. On to `COc1ccc(C(=O)/C=C/c2c(OC)cc(OC)cc2OC)c(OC)c1`, for which the growth is -25.1% (active). Regarding `NC(N)=NC(N)=Nc1ccccc1-c1ccccc1`, the growth is 109%. With `CC1(C)/C(=C\CO)C2CCC1C2` (stereo not given), the growth is 101%. As to `CCCCCCCC(=O)SCC/C=C/[C@@H]1CC(=O)NCc2cccc(n2)CN(Cc2ccc(Cl)cc2)CC(=O)N[C@@H](C(C)C)C(=O)O1`, the growth is 44.6%.

As to `CN1CCN(C(=O)c2c3c(n4ccccc24)C(=O)c2ncccc2C3=O)CC1`, the growth was 88.4%.

Turning to `CCN(CC)CCNC(=O)C(F)(F)C(F)(F)C(F)(F)F`, the growth was 105%. With `Cc1cc(NCc2cc(Nc3ccnc4cc(Cl)ccc34)ccc2F)nc(N2CCOCC2)n1`, the growth was 39.9%. As for `CC/C(Cc1ccccc1)=C(/c1ccc(O)cc1)c1ccc(OCCN2CCCC2)cc1`, the figure is -82.1% (active).

In the case of `Cc1nc2cc(Nc3nc(Nc4ccc(F)cc4)nc(-c4ccc(Cl)cc4)n3)ccc2n1Cc1ccccc1`, the growth was 74.3%. With `Nc1ccccc1Nc1ccccc1` the figure was 120% and 118%; with `CC(=O)C1C(=O)C(=O)N(c2ccc(Cl)c(Cl)c2)C1=O` (stereo not given), 115%. For the compound `Nc1nc(=S)ss1`, the growth was 101%.

Consider `CCN(CC)CCCC(C)Nc1ccc2ccc(Cl)cc2n1` (stereo not given), for which the growth was 77.8%. Turning to `Cc1cc(N2CCCCCC2)nc(N2CCN(CC(=O)Nc3ccc4c(ccn4Cc4ccccc4)c3)CC2)n1`, the growth is 17.4%. With `OC(COc1cccc2ccccc12)CN1CCN(c2ccccc2Cl)CC1` (stereo not given), the growth was 89.7%. On to `CCOC(=O)C(CCCCC(NC(C)=O)(C(=O)OCC)C(=O)OCC)(NC(C)=O)C(=O)OCC`, for which the growth is 107%.
